Source: PubChem BioAssay
M1 ag – human M1 muscarinic receptor agonism | P11229 | CHO-K1 hM1, Fluo-8 calcium fluorescence, agonist mode; 0% DMSO, 100% acetylcholine EC100 | activation, % at 3 µM | 360,000 compounds, 0.33% hits | AID 588814;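 active = activation above the run's mean compound activation plus 3 SD, cut at about 16% in these data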;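 note: peak over basal fluorescence ratio within a 140 s kinetic read after compound addition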
Target sequence (P11229 whole entry, looked up): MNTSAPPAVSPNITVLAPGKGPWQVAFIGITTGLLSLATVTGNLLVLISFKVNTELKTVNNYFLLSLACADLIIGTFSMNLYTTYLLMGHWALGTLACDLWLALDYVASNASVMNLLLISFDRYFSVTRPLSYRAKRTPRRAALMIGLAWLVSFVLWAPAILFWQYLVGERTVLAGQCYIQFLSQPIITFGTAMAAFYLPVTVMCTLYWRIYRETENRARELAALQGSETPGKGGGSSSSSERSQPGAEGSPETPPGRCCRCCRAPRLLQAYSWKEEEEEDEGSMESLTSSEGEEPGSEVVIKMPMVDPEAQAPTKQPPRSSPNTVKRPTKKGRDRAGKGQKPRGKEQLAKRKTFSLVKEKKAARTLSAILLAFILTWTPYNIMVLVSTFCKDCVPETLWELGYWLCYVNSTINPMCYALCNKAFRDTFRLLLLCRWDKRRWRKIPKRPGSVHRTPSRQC
CHRM1 antagonist – blocks human M1 muscarinic receptor | P11229 | CHO-K1 hM1, Fluo-8 calcium fluorescence, ACh EC80 antagonist | inhibition, % at 3 µM | 360,000 compounds, 1.3% hits | AID 588852;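 active = percent inhibition above its own plate's cutoff, namely the mean of that plate's compound wells plus 3 SD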;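 note: peak over basal fluorescence ratio during 140 s after agonist addition; 0% = ACh EC80 plus DMSO and 100% = DMSO alone without agonist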
CHO-K1 Ca antag – M1 antagonist counterscreen hit in parental CHO-K1 cells; ATP-induced calcium, Fluo-8 fluorescence; inhibition, % at 3 µM; 360,000 compounds, 0.6% hits;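 active = inhibition above a per-plate cutoff, the plate's mean sample inhibition plus 3 SD, cut at about 24% in these data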;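 note: 0% = DMSO plus EC80 ATP and 100% = DMSO alone without ATP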
CHRM1 PAM – positive allosteric modulators of human M1 muscarinic receptor; CHO-K1 hM1, Fluo-8 calcium fluorescence, ACh EC20; 0% = ACh EC20, 100% = maximal ACh; activation, % at 3 µM; 360,000 compounds, 0.088% hits; P11229; AID 588819; in the data active = activation above about 19%, passing the limit was not always enough
M1 ag parental – counter-screen for M1 agonists: effect in parental CHO-K1 cells | activation, % at 3 µM | Fluo-8 calcium fluorescence; scaled to maximal ATP response, vehicle zero | AID 602248 | 360,000 compounds, 0.48% hits; in the data active = activation above about 15%;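 note: untransfected CHO-K1 host cells lacking M1 receptor as counterscreen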
M1 PAM parental – M1 PAM counterscreen hit in parental CHO-K1 cells. ATP EC20, Fluo-8 calcium fluorescence; 0% at ATP EC20, 100% at ATP max. activation, % at 3 µM. 360,000 compounds, 0.02% hits;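 active = activation above the run cutoff, the mean activation of all test compounds plus 3 SD, cut at about 40% in these data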;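 note: peak over basal fluorescence ratio in a 140 s read after ATP addition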
* = called active by the depositor; . = not tested or not shown. Rows were chosen to be rich in hits. Some 2.3% of all compounds tested hit in one or more screens of this group.

SMILES | M1 ag | CHRM1 antagonist | CHO-K1 Ca antag | CHRM1 PAM | M1 ag parental | M1 PAM parental
O=C(NNC(=S)NC(=O)c1ccc(Br)cc1)c1ccc([N+](=O)[O-])cc1 | 47* | 6 | 5 | -10 | 9 | 2
O=c1oc2cc(O)ccc2cc1-c1nc2ccccc2o1 | 54* | 26 | 13 | -19 | 31* | -8
COc1ccc(CNC(=O)C(c2ccc(C)o2)N(Cc2cccs2)C(=O)Cc2cccs2)cc1 (stereo not drawn) | 5 | 40* | 8 | -18 | 6 | 7
CN(Cc1ccc(F)cc1)C(=O)C(Cc1ccccc1)NC(=O)c1ccccc1 (stereo not drawn) | -1 | 27 | -6 | -11 | 6 | -8
O=C1CC(c2cccnc2)c2cc3c(cc2N1)OCCO3 (stereo not drawn) | -1 | 39* | 11 | -9 | 0 | -6
C=CCn1c(SCC(=O)Nc2nc(C)cs2)nnc1C(C)NC(=O)c1ccccc1Cl (stereo not drawn) | -3 | 47* | -4 | -9 | 1 | 18
Fc1ccc2cnc(CCO[C@H]3CCCCO3)cc2c1 | -2 | -1 | -8 | 10 | 0 | 15
CC(C)(C)N(Cc1ccccc1)C(=O)COC(=O)C1=NN(c2ccccc2)C(=O)CC1 | -4 | -7 | 4 | 6 | 5 | 9
O=C(N/N=C/c1ccc(Cl)cc1)c1sccc1OCc1ccc(F)cc1 | 0 | -10 | -8 | 7 | 0 | 30
CC(CCC(C)C(C)(C)C)[C@@H]1CC[C@H]2C3C[C@H](OS(O)(=S)=S)[C@H]4C[C@H](OS(O)(=S)=S)[C@@H](OS(O)(=S)=S)C[C@]4(C)[C@H]3CC[C@]12C (stereo partly drawn) (tested in a mixture with another compound) | 37* | 3 | -21 | 5 | 24* | 46*
CCc1nc2ccc(C(=O)NC3CCC(C)CC3)cc2nc1CC (stereo not drawn) | -6 | 13 | 7 | -2 | 0 | -13
CCn1c(C)nc2c(C)[n+](CC(=O)c3ccc(Br)cc3)ccc21 | -9 | 22 | 24* | -17 | 0 | -17
Cc1ccccc1/C=N/NC(=O)c1cccnc1 | 3 | -34 | -6 | 27* | 0 | 11
COc1cccc(/C=N/Nc2ncnc3scc(-c4ccccc4)c23)c1O | -4 | 34* | 1 | -17 | 6 | 1
COc1ccc(-c2nc3c4ccccc4ccn3c2Cc2ccc(C)cc2)cc1OC | -6 | -19 | -6 | -3 | 0 | -9
CC(=O)c1ccc(NC(=O)CSc2n[nH]c(-c3cccnc3)n2)cc1 | -3 | -7 | -14 | 8 | 1 | -25
Cc1cccc(C(=O)NCC(=O)NC2CCN(Cc3ccccc3)CC2)c1 | -5 | -23 | -8 | 15 | 0 | -10
CCOC(=O)C1=CCN(S(=O)(=O)c2cccc(Cl)c2)C1c1cccc(C)c1 (stereo not drawn) | -8 | 6 | 14 | -3 | 1 | 14
O=C1c2cccc3c(N4CCCCC4)ccc(c23)C(=O)N1c1cccc(O)c1 | 36* | 32* | 23 | -7 | 30* | -1
O=C(OCc1nnc(-c2ccccc2)o1)c1ccc2ccccc2n1 | -5 | 16 | 30* | -7 | 0 | -8
CC(=O)c1cc(Cl)ccc1OCc1cccc(S(=O)(=O)N2CCOCC2)c1 | 3 | 31* | 6 | -16 | 16* | -4
COc1ccc(NC2=NCC(=O)N2Cc2cccs2)cc1 | 0 | -12 | -13 | 9 | 0 | 21
NCCOc1ccc(C23CC4CC(CC(C4)C2)C3)cc1 | 12 | -2 | -6 | 17 | 17* | 25
Cc1cc(Cl)c(S(=O)(=O)N2CCN(c3ccccc3)CC2)cc1OCC(N)=O | -2 | 3 | -7 | -5 | 1 | 7
O=Cc1cc(Cl)ccc1OCCN1CCC(Cc2ccccc2)CC1 | -7 | 55* | -5 | -25 | 3 | 22
SMILES | M1 ag | CHRM1 antagonist | CHO-K1 Ca antag | CHRM1 PAM | M1 ag parental | M1 PAM parental
Cc1ccc(/C=C2\SC(N3CCN(C(c4ccccc4)c4ccccc4)CC3)=NC2=O)o1 | -11 | 52* | -11 | -26 | 1 | 21
CSc1ccc(C(=O)C2CCCN(Cc3ccc(N4CCNC4=O)cc3)C2)cc1 (stereo not drawn) | -11 | 97* | 7 | -28 | 10 | 13
Cn1c(=O)c2c(SCC(=O)N3CCCCC3)nc(-c3ccccc3F)nc2n(C)c1=O | -1 | -16 | -16 | 12 | 1 | 24
Cc1nc2ccc(S(=O)(=O)Nc3cccc(-c4nc5cccnc5s4)c3)cc2s1 | 3 | 24 | 30* | -16 | 6 | -9
O=C1c2cccc3c(N4CCCCC4)ccc(c23)C(=O)N1CCO | 12 | 1 | 1 | 3 | 17* | 1
O=C(CN1C(=O)/C(=C\c2ccco2)SC1=S)Nc1ccc(O)cc1C(=O)O | 1 | -10 | -9 | 2 | 2 | 7
Cc1ccc(NC(=O)C2(c3cccs3)CCOCC2)cc1C | -6 | -11 | 0 | 11 | 0 | 3
CN(C)CCNC(=O)CCn1nc(-c2ccc(Cl)cc2)ccc1=O | -6 | -3 | -3 | 9 | 1 | -3
O=C1NC[C@H](CCCCN2C[C@H](Cc3ccc(O)cc3)N(CCc3ccccc3)C(=O)C2=O)N(CC2CCCCC2)C1=O | . | . | -23 | . | 0 | -2
O=c1[nH][nH]c2c1[C@H](c1ccc(Cl)cc1)O[C@H](C1CCCCC1)C2 | . | . | -17 | . | 0 | 22
O=C(NCCN1CCOCC1)c1ccc(Cl)c(S(=O)(=O)N2CCCCC2)c1 | -2 | 49* | 17 | -8 | 0 | -30
Cc1cccc(N2CC(O)(c3cccs3)[N+]3=C2CCCC3)c1 (stereo not drawn) | -4 | 14 | 1 | -5 | 0 | -15
CC(Oc1ccccc1F)C(=O)NNC(=O)C1CC(=O)N(c2ccc3c(c2)OCCO3)C1 (stereo not drawn) | -4 | 8 | 11 | -4 | 0 | -19
COc1ccc(-c2cc(C(F)F)n3ncc(C(=O)N4CCSCC4)c3n2)cc1 | -5 | 27* | 15 | -9 | -1 | -6
CCOC(=O)c1[nH]c(C)c(C(=O)N2CCN(C(=O)OCC)CC2)c1CC | 0 | 4 | 26* | 1 | 0 | -12
O=C(NCc1cccc(Cl)c1)c1cc(=O)[nH]c2ccccc12 | -4 | 7 | 2 | 0 | 1 | -10
CN(C)C(CNC(C(=O)Nc1ccc(F)cc1)c1ccccc1)c1ccccc1 (stereo not drawn) | -7 | 84* | -15 | -31 | 4 | 9
Brc1cccc(-c2cnc3n2CCCCC3)c1 | -4 | 48* | -7 | -19 | 5 | 11
O=C(CN1CCN(c2ccc(F)cc2)CC1)N1N=CCC1c1ccccc1 (stereo not drawn) | -12 | 103* | -5 | 9 | 2 | 5
Cc1ccc(-c2nc(P(=O)(c3ccccc3)c3ccccc3)c(N3CCOCC3)o2)cc1 | -5 | -10 | -3 | 10 | 0 | 17
